Measurements taken from PubChem BioAssay (NCI).
The panel holds about 79,000 compounds, 15% with a hit somewhere; the sample as a whole holds those more often. A number with no mark means an inactive call. The source made the active and inactive calls. Cut-off read from the data, not from the text of the source: active = growth inhibition above about 70%; inactive = the rest.

Experiment: NCI Yeast Anticancer Drug Screen. Data for the sgs1 mgt1 strain (AID 161);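 note: 0% = growth of cultures given vehicle only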
Details: S. cerevisiae sgs1 mgt1 strain, at 50.0 µM, active compounds read high
Method in brief: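 Genetically altered yeast, compound exposure, growth inhibition relative to vehicle.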
For `CC/C(Cl)=N\OC(=O)Nc1ccccc1OC(F)(F)F`, the growth inhibition was 87.2% (active). In the case of `CCCCCc1ccc2oc(=O)c3ccc(C)cc3c2c1O`, the growth inhibition is reported as 16.2%. With `Cc1ccc2cccc3c2c1CC1(C3=O)S(=O)(=O)OCCOS1(=O)=O` the growth inhibition was 20.1%. With `O=C(CC12C3C4C1C1C2C3C41CC(=O)NO)NO` (configuration not stated) the growth inhibition was -29.2%. In the case of `c1csc(CNc2cccc3ccccc23)c1`, the growth inhibition is reported as 31.6%. In the case of `O=S(=O)(C/C=C/COc1ccccc1)c1ccc2ccccc2c1`, the growth inhibition is reported as 23.8%. `NC1=NC(c2ccccc2)C2=C(N1)C(=O)N(c1ccc(Br)cc1)C2` (configuration not stated) gave a growth inhibition of -2.45%. `CCc1cccc(NC(=O)c2cc(/C=C/c3ccccc3)[nH]c(=S)n2)c1` showed a growth inhibition of 6.95%. With `COC1C=C(Br)C(=O)C(C)O1` (configuration not stated) the growth inhibition was -25.6%. For `CCOC(=O)/C(=C\c1ccnc2ccccc12)P(=O)(OCC)OCC`, the growth inhibition was 15.4%. Compound `c1ccc(C2=NCCN2)nc1` has a growth inhibition of -5.7%. In the case of `O=C1/C(=C/c2ccc(O)c(O)c2)CC/C1=C\c1ccc(O)c(O)c1`, the growth inhibition is reported as -21%. In the case of `CSc1ncc2c(n1)-c1ccccc1OC2N1CCCCC1` (configuration not stated), the growth inhibition is reported as 7.4%. For `S=C(SSSC(=S)N(C1CCCCC1)C1CCCCC1)N(C1CCCCC1)C1CCCCC1`, the growth inhibition was 10.1%. For `CCC[CH2][Ge]([CH2]CCC)([CH2]CCC)[O]C(=O)CCl`, the growth inhibition was -4.75%. `Cc1ccc([N+](=O)[O-])cc1NC(=O)C(=O)C(C(=O)c1ccccc1F)C1OC(=O)c2ccccc21` (configuration not stated) showed a growth inhibition of -14.4%. With `CN1C=CCC(C=O)C1` (configuration not stated) the growth inhibition was 0.05%. Work on `O=C(C(O)c1ccccc1)N1CCCCC1` (configuration not stated) yielded a growth inhibition of -2.95%. Compound `O=C(OCc1ccccc1)c1ccccc1-c1c2ccc(=O)cc-2oc2cc(OCc3ccccc3)ccc12` has a growth inhibition of 40.9%. In the case of `CCCCCCCC/C=C\CCCCCCCC(=O)O`, the growth inhibition is reported as -2.2%. For `CCc1cccc[n+]1CC(=O)c1ccccc1`, the growth inhibition was -0.85%. For `c1ccc(Sc2cccc3c(-c4ccccc4)c4cccc5c4c(c23)C[S+]5c2ccccc2)cc1` (configuration not stated), the growth inhibition was 99.2% (active).

Experiment: NCI Yeast Anticancer Drug Screen. Data for the cln2 rad14 strain (AID 165);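 note: 0% = growth equal to vehicle treated cultures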
Details: S. cerevisiae cln2 rad14 strain, at 50.0 µM, active compounds read high
Method in brief: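 Test compounds were added to cln2 rad14 yeast cultures; inhibition of growth was then determined by comparison with vehicle treatment.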
For `CCCCCN1C(=O)N=NC1=S`, the growth inhibition was 2.7%. Compound `CCOC(=O)NC(=O)c1cn(CCCOC(=O)CCCCCCCCCCC(=O)OCCCn2cc(C(=O)NC(=O)OCC)c(=O)n(C)c2=O)c(=O)n(C)c1=O` has a growth inhibition of 15.3%. Work on `Cc1cc2[nH]c3ccccc3n2c(=O)c1N=Nc1ccccc1` yielded a growth inhibition of -14.3%. `COc1c(OC2OC(CO)C(O)C(O)C2O)cc2occ(-c3ccc4c(c3)OCO4)c(=O)c2c1O` (configuration not stated) showed a growth inhibition of 4.6%. Work on `[O-][N+](=Nc1ccccc1Cl)c1ccccc1Cl` yielded a growth inhibition of 4.15%. With `O=C(c1ccccc1)c1cccc2c1ccc1ccccc12` the growth inhibition was 17%. `CC1(O)Oc2c(cc(C(C)(C)C)cc2C(C)(C)C)C1=O` (configuration not stated) showed a growth inhibition of -9%. In the case of `[Mn+2].[NH-]CC(=O)NC(Cc1ccccc1)C(=O)O.[NH-]CC(=O)NC(Cc1ccccc1)C(=O)O` (configuration not stated), the growth inhibition is reported as -34.2%. Compound `CCCc1ccccc1[N+](=O)[O-]` has a growth inhibition of -4.35%. Work on `c1csc(-c2cc(-c3ccsc3)c(-c3cccs3)s2)c1` yielded a growth inhibition of -0.1%. In the case of `NC(=O)c1cccnc1`, the growth inhibition is reported as -27.2%. For `Cc1ccc([N+](=O)[O-])cc1N=C=O`, the growth inhibition was -34%. `CC1=NNC(c2ccco2)C1` (configuration not stated) showed a growth inhibition of 18.1%. `CCOC(=O)c1nc2c(Cl)c3ncccc3cc2[nH]c1=O` gave a growth inhibition of -9.7%. `COc1ccccc1C(=O)N/N=C/c1ccccc1Cl` showed a growth inhibition of -4.3%. `C=C(CC/C=C\CO)[Si](C)(C)C` showed a growth inhibition of 7.35%. In the case of `C=C(S(=O)(=O)CC)S(=O)(=O)CC`, the growth inhibition is reported as -53%. Work on `Cc1ccc2cccc(N)c2n1` yielded a growth inhibition of -33.5%. Work on `CC/C(Cl)=N\OC(=O)Nc1ccccc1OC(F)(F)F` yielded a growth inhibition of -13.6%. With `CCCCCc1ccc2oc(=O)c3ccc(C)cc3c2c1O` the growth inhibition was -16.8%. `Cc1ccc2cccc3c2c1CC1(C3=O)S(=O)(=O)OCCOS1(=O)=O` gave a growth inhibition of 14.7%. `O=C(CC12C3C4C1C1C2C3C41CC(=O)NO)NO` (configuration not stated) gave a growth inhibition of 11.9%. Compound `c1csc(CNc2cccc3ccccc23)c1` has a growth inhibition of -22.1%. `O=S(=O)(C/C=C/COc1ccccc1)c1ccc2ccccc2c1` showed a growth inhibition of 3.6%. Work on `NC1=NC(c2ccccc2)C2=C(N1)C(=O)N(c1ccc(Br)cc1)C2` (configuration not stated) yielded a growth inhibition of -12.3%. In the case of `CCc1cccc(NC(=O)c2cc(/C=C/c3ccccc3)[nH]c(=S)n2)c1`, the growth inhibition is reported as -1.85%. `COC1C=C(Br)C(=O)C(C)O1` (configuration not stated) gave a growth inhibition of -2.3%. Work on `CCOC(=O)/C(=C\c1ccnc2ccccc12)P(=O)(OCC)OCC` yielded a growth inhibition of 11.1%. Work on `c1ccc(C2=NCCN2)nc1` yielded a growth inhibition of -1.15%. For `O=C1/C(=C/c2ccc(O)c(O)c2)CC/C1=C\c1ccc(O)c(O)c1`, the growth inhibition was 10.9%. For `CSc1ncc2c(n1)-c1ccccc1OC2N1CCCCC1` (configuration not stated), the growth inhibition was -3.45%. `S=C(SSSC(=S)N(C1CCCCC1)C1CCCCC1)N(C1CCCCC1)C1CCCCC1` gave a growth inhibition of 1.45%. In the case of `CCC[CH2][Ge]([CH2]CCC)([CH2]CCC)[O]C(=O)CCl`, the growth inhibition is reported as -52.9%. Compound `Cc1ccc([N+](=O)[O-])cc1NC(=O)C(=O)C(C(=O)c1ccccc1F)C1OC(=O)c2ccccc21` (configuration not stated) has a growth inhibition of 13.1%. `CN1C=CCC(C=O)C1` (configuration not stated) showed a growth inhibition of -3.7%. Work on `O=C(C(O)c1ccccc1)N1CCCCC1` (configuration not stated) yielded a growth inhibition of 9.85%. With `O=C(OCc1ccccc1)c1ccccc1-c1c2ccc(=O)cc-2oc2cc(OCc3ccccc3)ccc12` the growth inhibition was 23.6%. Work on `CCCCCCCC/C=C\CCCCCCCC(=O)O` yielded a growth inhibition of -22.9%. `CCc1cccc[n+]1CC(=O)c1ccccc1` gave a growth inhibition of -41.8%. With `c1ccc(Sc2cccc3c(-c4ccccc4)c4cccc5c4c(c23)C[S+]5c2ccccc2)cc1` (configuration not stated) the growth inhibition was 98.5% (active).
